Assay results reported in PubChem BioAssay (Tox21).
A number with no mark means an inactive call. Calls follow the shape of the full dose curve.

Molecular target: Gonadotropin-releasing hormone receptor (Homo sapiens) (UniProt P30968)
Experiment: Human gonadotropin-releasing hormone receptor (GnRHR) small molecule agonists, calcium flux assay in GnRHR-HEK293 cells (AID 1920063); also: nearly all actives have a fitted effect of over 35% in size
Details: calcium flux fluorescence, agonist mode; series mostly up to 57.6 µM; activity change: at the top concentration
From the text: National Center for Advancing Translational Sciences [NCATS]
Division of Preclinical Innovation [DPI]
U.S. Environmental Protection Agency [EPA]
National Institutes of Environmental Health Sciences [NIEHS]
National Toxicology Program [NTP]
U.S. Food and Drug Administration [FDA]
Gonadotropin-releasing hormone receptor (GnRHR) is a G-protein-coupled receptor (GPCR) and acts (through phospholipase C) to increase intracellular inositol trisphosphate and then release intracellular calcium stores. Cell-based GnRHR-Hek293 calcium influx assay is using HEK293 cells that have been genetically engineered to express the human GnRHR, which activity can be measured by calcium signaling. A compound/drug can activate (agonist) GnRHR that can be monitored by levels of intracellular calcium.
GnRHR-HEK293 cells developed by Codex Corp contain human GnRHR reporter gene, which was stably integrated into HEK 293 cells. The compound activation can be detected by fluorescence intensity via calcium flux assay. This cell line has been used to screen the Tox21 10K compound library to identify GnRHR agonists.
GnRHR-Hek293 cells were dispensed at 1500cells/4uL/well in 1536-well black wall/clear bottom plates using a multidrop dispenser. After the assay plates were incubated at a 37 C/5% CO2 incubator for 18 hours, 4 uL of Calcium Dye Solution was added to each well. The plates were incubated at 37 C for 1 hour. For agonist mode, 23 nL of compounds dissolved in DMSO, positive controls or DMSO only was transferred to the assay plate by a pin tool station. The fluorescence intensity in the plates was measured using FDSS 7000EX kinetic plate reader with a filter set of Ex/Em=480/540 for 3 min at 1 sec intervals. Each test compound was measured at 15 concentrations and in triplicates.
% is scaled to controls: 0 for no effect and ±100 for the full control effect.

Chain of Gonadotropin-releasing hormone receptor (Homo sapiens) (P30968 whole entry, looked up): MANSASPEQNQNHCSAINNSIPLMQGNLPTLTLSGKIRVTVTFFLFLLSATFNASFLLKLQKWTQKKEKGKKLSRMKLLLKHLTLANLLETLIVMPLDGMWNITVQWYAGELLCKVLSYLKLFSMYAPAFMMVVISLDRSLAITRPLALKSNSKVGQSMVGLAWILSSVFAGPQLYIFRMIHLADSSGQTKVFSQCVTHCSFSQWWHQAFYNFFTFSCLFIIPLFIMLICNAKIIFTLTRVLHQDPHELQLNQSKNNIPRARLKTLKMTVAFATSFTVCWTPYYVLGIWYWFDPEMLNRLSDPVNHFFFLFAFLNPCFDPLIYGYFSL

**Q.** How did the “activity change” value turn out when `[Cu+]` was run?
**A.** The value was -0.0098%.

**Q.** With `N[C@H]1C(O)O[C@H](CO)[C@H](O)[C@@H]1O` (stereo not given in full) as the compound, how does the “activity change” value read?
**A.** Its value is 0.0695%.

**Q.** For `CC(C)(C)c1cc(C=O)cc(C(C)(C)C)c1O`, which “activity change” value is on record?
**A.** Its value is 6.09% [at 26.4 µM, active compounds read high].

**Q.** `CCOc1ccccc1N` was tested. Which “activity change” value did it give?
**A.** Its value is -1.87%.

**Q.** `Cc1nc2n(c(=O)c1CCN1CCC(c3noc4cc(F)ccc34)CC1)CCC[C@H]2O` was tested. Which activity change did it give?
**A.** The activity change was -1.01% [at 11.8 µM, active compounds read high].

**Q.** For `CC(C)=CC1CC(C)CCO1` (stereo not given), which “activity change” value is on record?
**A.** Its value is 0.231%.

**Q.** `CO/N=C(\C(=O)O)c1csc(NC(=O)CCl)n1` was tested. Which “activity change” value did it give?
**A.** Its value is -0.76% [at 26.4 µM, active compounds read high].

**Q.** How did the “activity change” value turn out when `Nc1ccc(NC(=O)c2ccc(N)cc2)cc1` was run?
**A.** Its value is 0.457%.

**Q.** How did the “activity change” value turn out when `COCCOCC(OC)OC` was run?
**A.** Its value is -1.43% [at 26.4 µM, active compounds read high].

**Q.** How did the “activity change” value turn out when `O=S1(=O)c2cccc3cccc(c23)N1CCCN1CCN(c2ccc(F)cc2)CC1` was run?
**A.** Its value is 1.09% [at 26.4 µM, active compounds read high].

**Q.** For `CN(C)[C@@H]1C(=O)C(C(=O)NCN2CCCC2)=C(O)[C@@]2(O)C(=O)C3=C(O)c4c(O)cccc4[C@@](C)(O)C3C[C@@H]12` (stereo not given in full), which “activity change” value is on record?
**A.** Its value is 1.24% [at 26.4 µM, active compounds read high].

**Q.** `O=S(=O)(Cl)c1c(Cl)cccc1Cl` was tested. Which “activity change” value did it give?
**A.** The value was 0.608%.

**Q.** Which “activity change” value does the source give for `CC(C=O)Cc1ccc(C(C)C)cc1` (stereo not given) here?
**A.** The value was -0.301%.

**Q.** `CN(C(=O)CCCOc1ccc2[nH]c(=O)ccc2c1)C1CCCCC1` was tested. Which “activity change” value did it give?
**A.** Its value is 0.184% [at 26.4 µM, active compounds read high].

**Q.** How did the “activity change” value turn out when `COc1ncnc(NS(=O)(=O)c2ccc(N)cc2)c1OC` was run?
**A.** Its value is -1.42% [at 26.4 µM, active compounds read high].

**Q.** Which “activity change” value does the source give for `C[C@@H](CN1CC(=O)NC(=O)C1)N1CC(=O)NC(=O)C1` here?
**A.** The value was -0.0825% [at 26.4 µM, active compounds read high].

**Q.** With `CC(=O)SC[C@@H](Cc1ccccc1)C(=O)NCC(=O)OCc1ccccc1` as the compound, how does the “activity change” value read?
**A.** Its value is -2.63% [at 26.4 µM, active compounds read high].

**Q.** With `CC1OC(=O)C(C)OC1=O` (stereo not given) as the compound, how does the “activity change” value read?
**A.** The value was -0.231%.

**Q.** Which “activity change” value does the source give for `CC(C)(C)C(=O)/C=C/c1ccc(Cl)cc1` here?
**A.** The value was 1.21%.

**Q.** `CCCCCCCCCCCCCCCCCO` was tested. Which activity change did it give?
**A.** The activity change was 4.53% [at 11.8 µM, active compounds read high].

**Q.** For `CNS(=O)(=O)Cc1ccc2[nH]cc(CCN(C)C)c2c1`, which “activity change” value is on record?
**A.** Its value is -0.365% [at 26.4 µM, active compounds read high].

**Q.** `FC(F)(F)c1ccc(Cl)cc1Cl` was tested. Which “activity change” value did it give?
**A.** Its value is 0.2%.

**Q.** How did the “activity change” value turn out when `CC1=CC(=O)CC(C)(C)C1=O` was run?
**A.** Its value is -0.118%.

**Q.** How did the “activity change” value turn out when `CC(C)=CCC[C@@](C)(O)[C@H]1CC=C(C)CC1` was run?
**A.** Its value is 14.1% [at 26.4 µM, active compounds read high].

**Q.** Which “activity change” value does the source give for `Cc1c(Cn2ccnc2)c2ccccc2n1CCC(=O)O` here?
**A.** Its value is -0.138% [at 26.4 µM, active compounds read high].

**Q.** For `CNC(=O)CN(CCN(CCN(CC(=O)[O-])CC(=O)NC)CC(=O)[O-])CC(=O)[O-].O.[Gd+3]`, which “activity change” value is on record?
**A.** Its value is -1.63% [at 26.4 µM, active compounds read high].

**Q.** How did the “activity change” value turn out when `Cc1cc(Br)ccc1NC(=O)CCl` was run?
**A.** The value was -0.298%.

**Q.** For `O=C(O)CCCc1ccccc1`, which “activity change” value is on record?
**A.** The value was -1.62% [at 26.4 µM, active compounds read high].

**Q.** How did the “activity change” value turn out when `NC(=O)C(=O)N/N=C/c1ccc([N+](=O)[O-])o1` was run?
**A.** Its value is -0.0319% [at 26.4 µM, active compounds read high].

**Q.** For `ClC(Cl)(Br)Br`, which “activity change” value is on record?
**A.** Its value is 0.197%.

**Q.** Which “activity change” value does the source give for `CCN(CC)CCNC(=O)c1cc(S(C)(=O)=O)ccc1OC` here?
**A.** Its value is -1.85% [at 26.4 µM, active compounds read high].

**Q.** For `CCOCCOCCOC(C)=O`, which “activity change” value is on record?
**A.** Its value is -1.07%.

**Q.** For `N[C@H](C(=O)O)[C@@H](O)c1ccc(O)c(O)c1`, which “activity change” value is on record?
**A.** Its value is 1.27% [at 26.4 µM, active compounds read high].

**Q.** With `CO[C@H]1O[C@H](CO)[C@@H](O)[C@H](O)[C@H]1O` as the compound, how does the “activity change” value read?
**A.** The value was 1.58%.

**Q.** Which “activity change” value does the source give for `CC[N+](CC)(CCNC(=O)C(=O)NCC[N+](CC)(CC)Cc1ccccc1Cl)Cc1ccccc1Cl` here?
**A.** Its value is -1.15% [at 26.4 µM, active compounds read high].

**Q.** Which activity change does the source give for `O=C=NCc1cccc(CN=C=O)c1` here?
**A.** Its activity change is -0.327% [at 11.8 µM, active compounds read high].

**Q.** With `CC(C)Cc1nccs1` as the compound, how does the “activity change” value read?
**A.** Its value is 2.06%.

**Q.** With `Nc1cc(Cl)c(O)c(Cl)c1` as the compound, how does the “activity change” value read?
**A.** Its value is -0.0203%.

**Q.** With `CC(C)(C)NC[C@H](O)COc1cccc2c1CCCC2=O` as the compound, how does the “activity change” value read?
**A.** The value was 0.444% [at 26.4 µM, active compounds read high].

**Q.** How did the “activity change” value turn out when `Cc1ccc2c(c1)c1c3n2CCNC3CCC1` (stereo not given) was run?
**A.** Its value is 0.972% [at 26.4 µM, active compounds read high].
